# Records with an inconclusive call do not appear. Calls of active or inactive are those of the source. The call rests on the fitted dose curve; in most records, active means well fitted activation curve with a large enough effect in the signal ratio, with a control signal flat (not every such curve was filed as active); inconclusive means small, poorly fitted or top-dose-only effect, or a change in a side signal; inactive means flat fitted curve, though single readings scatter; the % refers to the signal ratio.
# Experiment: Confirmation Concentration-Response Assay for Cell signaling CRE-BLA (Fsk stim)
# Settings: CHO CRE-bla reporter (cAMP response element driving beta-lactamase), NKH477 EC10 stim, FRET ratio; series mostly up to 38.3 µM
# From the text: NIH Molecular Libraries Screening Centers Network [MLSCN] NIH Chemical Genomics Center [NCGC] MLSCN Grant: 1X01MH079867-01 Assay Provider: Marshall W. Nirenberg, U.S. National Heart, Lung and Blood Institute CRE beta-lactamase Assay Overview Memories persist for different lengths of time, from seconds or minutes to a lifetime. There are two kinds of memory: short-term memory (STM) and long-term memory (LTM). STM lasts for minutes to hours, which maybe mediated by modifications of molecules involved in synaptic functions. LTM lasts for days or longer, and may be due to the formation of new synapses or restructuring of existing synapses. LTM, but not STM, requires gene transcription and synthesis of proteins. CREB (cyclic-AMP Responsive Element Binding Protein) is one of the candidates plays an important role for enhancement of some types of LTM. CREB, a family of transcription factors, regulates the transcription of genes containing cAMP Responsive Elements (CRE). CRE is a nucleotide sequence often found in the promoter regions of genes that are binding sites for CREB. Using a beta-lactamase reporter-gene under control of cAMP responsive element, a cell-based assay [CellSensor(TM) CRE-bla CHO developed by Invitrogen Corp.] was used to measure forskolin-induced signaling. The selected compounds were measured for their ability to modulate positively the action of EC10 NKH 477, a water soluble forskolin, on reporter gene activity. Compounds were screened in a titration series in 1536-well format. Positive modulators were identified based on the AC50 values derived from the screening data.
# NCGC Assay Protocol Summary 2000 cells/5uL in Opti-MEM medium containing 0.5% dialyzed FBS, 0.1 mM NEAA, 1 mM sodium pyruvate and 10 mM HEPES was dispensed into 1536-well plates and cells were cultured at 37 degrees Celsius overnight. Next day 23 nL of compounds or DMSO were delivered to each well using a pin tool, and 1uL of EC10 level of NKH 477, or EC100 level of IBMX, a PDE inhibitor, in the present of NKH 477, or assay medium was added. And then the plates were incubated at 37 degrees Celsius for 3 hours. 1 uL of CCF4-dye mixture was added to each well. After incubated at room temperature for 2 hours the plates were measured on an EnVision plate reader at Excitation 405nm, Emission1=460nm and Emission 2=530nm. The %Activity was determined from the ratio of 460nm/530nm. Keywords: NIH Roadmap, MLSCN, MLSMR, qHTS, NCGC, CRE, beta-lactamase reporter-gene assay.
row,SMILES,Potency
1,CCc1nc(Nc2ccc3nccnc3c2)c2oc3ccccc3c2n1,1.58 µM (active)
2,CCN(CC)c1nc2ccccc2n2cnnc12,15.8 µM (active)
3,COc1ccc(CCNC(=O)CSc2nc(C)nc3c2oc2ccccc23)cc1OC,12.6 µM (active)
4,O=C(Nc1ccccc1O)c1cc(S(=O)(=O)N2CCOCC2)ccc1Cl,inactive
5,Fc1ccc(C2=Nn3c(Cc4ccccc4)nnc3SC2)cc1,inactive
6,Cn1c(/C(C#N)=C/C2CC=CCC2)nc2ccccc21 (stereo not given),inactive
7,COC(=O)c1ccc(CSc2ccc3nnc(-c4cccc(F)c4)n3n2)o1,15.8 µM (active)
8,Cc1cc(Nc2ccc3ccccc3c2)n2ncnc2n1,inactive
9,CCOc1ccc(C2c3c(oc4ccccc4c3=O)C(=O)N2c2ccc(C)cn2)cc1OC (stereo not given),15.8 µM (active)
10,CSc1nc2ccc(Nc3nc(N4CCOCC4)nc(N4CCOCC4)n3)cc2s1,12.6 µM (active)
11,Cc1cc(C)nc(N2CCN(c3nc(C)nc4c3oc3ccccc34)CC2)n1,inactive
12,CC1CCc2c(sc3nc(C4CC4)nc(SCC(=O)NCc4ccco4)c23)C1 (stereo not given),inactive
13,COc1cc(-c2cc(=O)c3ccccc3o2)ccc1O,15.8 µM (active)
14,CN(C)c1nc(N(C)C)nc(N(C)C)n1,inactive
15,Cn1c(C(=O)NCCCN2CCCC2=O)cc2c(=O)n(C)c3ccccc3c21,25.1 µM (active)
16,Cc1sc2nc(SCc3nc4ccccc4[nH]3)n(Cc3ccco3)c(=O)c2c1C,1.26 µM (active)
17,CCCCCOC(=O)c1[nH]c2c(c1C)C(=O)CC(c1ccco1)C2 (stereo not given),0.251 µM (active)
18,CC[C@]1(O)C[C@@H]2CN(CCc3c([nH]c4ccccc34)[C@](C(=O)OC)(c3cc4c(cc3OC)N(C)[C@H]3[C@](O)(C(=O)OC)[C@@H](C(=O)OC)[C@@]5(CC)C=CCN6CC[C@@]43[C@@H]65)C2)C1,0.0631 µM (active)
19,Cc1ccc(-n2ncc3c(=O)[nH]c(SCC(=O)N4CCOCC4)nc32)cc1,inactive
20,CCCN(C#N)c1nc(NCC)nc(NC(C)C)n1,12.6 µM (active)

row,SMILES,Potency
1,COC(=O)c1ccc(CSc2nc3c(cnn3-c3ccc(F)cc3)c(=O)[nH]2)o1,15.8 µM (active)
2,Fc1ccc(CSc2ncnc3c2oc2ccccc23)cc1,10 µM (active)
3,CCOC(=O)c1ccccc1NC(=O)c1cc(S(=O)(=O)N2CCOCC2)ccc1F,12.6 µM (active)
4,COc1cc(C2NC(=O)NC(C)=C2C(=O)OC(C)(C)C)ccc1OCC(N)=O (stereo not given),inactive
5,O=c1[nH]c(SCc2ccccc2Cl)nc2c1cnn2-c1ccccc1,3.98 µM (active)
6,Cc1nn(-c2ccccc2)c2sc(C(=O)N(CC(=O)NC(C)(C)C)Cc3ccco3)cc12,7.94 µM (active)
7,Cc1cc(N2CCN(S(=O)(=O)c3ccc4c(c3)OCCO4)CC2)n2ncnc2n1,3.16 µM (active)
8,Cc1cc(-c2nnc3n2N=C(c2ccc(-c4ccccc4)cc2)CS3)n[nH]1,12.6 µM (active)
9,CCN(C(=O)c1cn(C)c(=O)c2cc(OC)c(OC)cc12)c1cc(OC)ccc1OC,inactive
10,COc1ccc(/C(O)=C(\C#N)c2nc3ccccc3n2C)cc1OC,15.8 µM (active)
11,CC1(C)Cc2c(sc3nc(SCC#N)n(C4CCCCC4)c(=O)c23)CO1,20 µM (active)
12,CCOC(=O)C1=C(CN2CCC(C)CC2)NC(=O)NC1c1ccc(Cl)cc1 (stereo not given),12.6 µM (active)
13,CCCN(CCC)c1nc2ccccc2n2c(C)nnc12,12.6 µM (active)
14,CC[C@]1(O)C[C@@H]2CN(CCc3c([nH]c4ccccc34)[C@](C(=O)OC)(c3cc4c(cc3OC)N(C=O)[C@H]3[C@@](O)(C(=O)OC)[C@H](C(=O)OC)[C@@]5(CC)C=CCN6CC[C@]43[C@H]65)C2)C1,0.501 µM (active)
15,Cn1c(/C(C#N)=C/Nc2ccccn2)nc2ccccc21,inactive
16,O=C(c1cc(S(=O)(=O)N2CCOCC2)ccc1F)N1CCCc2ccccc21,inactive
17,CCc1nc(SCC(=O)N2CCc3ccccc32)c2oc3ccccc3c2n1,10 µM (active)
18,Cc1cc(C)n(-c2nc(Nc3ccccc3)nc(-n3nc(C)cc3C)n2)n1,inactive
19,CCc1nc2nc(C)cc(Nc3cccc(C(F)(F)F)c3)n2n1,7.94 µM (active)
20,CCCN(CCC)CCNC(=O)c1cc2c(=O)n(C)c3ccccc3c2n1C,inactive

# From PubChem BioAssay AID916 (National Center for Advancing Translational Sciences (NCATS), 2007)
